# A number with no mark means an inactive call. The source made the active and inactive calls. Calls come from the whole dose curve; as a rule, active = well fitted curve in the direction sought with a large enough effect in the repeat runs; inconclusive = weak or mixed curves; inactive = flat fitted curve, though single readings scatter.
# Experiment: qHTS assay to test for compound auto fluorescence at 460 nm (blue) in HEK293 cell free culture (AID 720681)
# Settings: cell-free medium, autofluorescence 405/460 nm (blue); series mostly up to 91.3 µM; fluorescence, % of fluorescent control: at the top concentration
# Method in brief: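 Blue fluorescence (Ex 405/Em 460 nm, triamterene-equivalent) was read immediately after pin transfer of compound or DMSO into medium (DMEM, 10% FBS) without cells.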
# % is set by controls: 0 for no effect and ±100 for the full control effect.
SMILES,"fluorescence, % of fluorescent control",Potency
CCN(CC)Cc1nccn1-c1ccc([N+](=O)[O-])cc1C(=O)c1ccccc1Cl,0% [at 46 µM],
NC1CCC(CC2CCC(N)CC2)CC1 (centres undefined),0.106%,
Nc1ccc(N=Nc2ccccc2)cc1,-1.19%,
Clc1ccc(C(c2ccc(Cl)cc2)C(Cl)Cl)cc1,,inactive
Oc1cc(Cl)cc(Cl)c1,-0.223%,
CCCCC(CC)COC(=O)c1ccccc1C(=O)OCC(CC)CCCC (centres undefined),-0.379%,
CCN(CC)CCc1c[nH]c2ccccc12,-0.0953% [at 95.7 µM],
c1ccc(Nc2ccc(Nc3ccccc3)cc2)cc1,0.0539%,
CN(C)C(=S)SSC(=S)N(C)C,,inactive
Oc1ccc2[nH]cc(CCCCN3CC=C(c4ccccc4)CC3)c2c1,-0.078% [at 46 µM],
CCOP(=S)(OCC)Oc1cc(C)nc(N(CC)CC)n1,0.0112%,
COc1ccc2[nH]cc(CCN(C(C)C)C(C)C)c2c1,-0.0848% [at 95.7 µM],
C=CCOC(=O)c1ccccc1N,-0.0575%,
CC1(C)[C@H](/C=C2\CCSC2=O)[C@@H]1C(=O)OCc1coc(Cc2ccccc2)c1,0.257%,
Nc1ccccc1-c1ccccc1,-0.178%,

# Experiment: qHTS assay to test for compound auto fluorescence at 535 nm (green) in HEK293 cell free culture (AID 720682)
# Settings: cell-free medium, green autofluorescence 485/535 nm, hits give high values; series mostly up to 91.3 µM; activity change: at the top concentration
# Method in brief: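 Steps: dispense DMEM/10% FBS into empty wells; pin in compound or DMSO; measure fluorescence at 485/535 nm. Values are fluorescein equivalents.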
SMILES,activity change,outcome
CSC(=O)c1c(C(F)F)nc(C(F)(F)F)c(C(=O)SC)c1CC(C)C,0.038%,
CCOP(=O)(OCC)Oc1cc(C)nc(C(C)C)n1,0.0507%,
CCOP(=O)(Sc1ccccc1)Sc1ccccc1,-0.0775%,
CCC1COC(Cn2cncn2)(c2ccc(Cl)cc2Cl)O1 (centres undefined),0.0059%,
Clc1ccc(C(Cl)(Cl)Cl)cc1Cl,-0.0854%,
Nc1nc(N)nc(Cl)n1,0.0656%,
ClCBr,0.0441% [at 95.7 µM],
CC(Cc1ccc2c(c1)OCO2)NO (centres undefined),0.0514% [at 95.7 µM],
C[C@H]1[C@H](c2ccc(Cl)cc2)SC(=O)N1C(=O)NC1CCCCC1,-0.0248%,
CCOP(=O)(OCC)Oc1nc(Cl)c(Cl)cc1Cl,-0.0001%,
C[N+]1(C)[C@@H]2CC[C@H]1CC(OC(=O)C(CO)c1ccccc1)C2 (some centres undefined),,inactive
CCOP(=S)(NC(C)C)Oc1ccccc1C(=O)OC(C)C (centres undefined),0.0507%,
O=S1(=O)OCC2C(CO1)C1(Cl)C(Cl)=C(Cl)C2(Cl)C1(Cl)Cl (centres undefined),-0.0533%,
O=C(O)CCCCCCNC1c2ccccc2CCc2ccccc21,-0.0271% [at 46 µM],
Cc1cnc2c(C(=O)O)c(Cl)ccc2c1,-0.12%,
C#CCO,0.0486%,
CCCCCCCc1ccc(O)cc1,-0.0942%,
S=C=NCCc1ccccc1,0.0881%,
CC1=C2C[C@H]3[C@@H](CC=C4C[C@@H](O)CC[C@@]43C)[C@@H]2CC[C@]12O[C@@H]1C[C@H](C)CN[C@H]1[C@H]2C,0.115% [at 46 µM],

SMILES,activity change,outcome
FC(F)C(F)(F)OCC(Cn1cncn1)c1ccc(Cl)cc1Cl (centres undefined),-0.0133%,
CCCCN(CCCC)C(=S)[S-].CCCCN(CCCC)C(=S)[S-].[Ni+2],0.0747% [at 46 µM],
COC(=O)/C=C(\C)OP(=O)(OC)OC,0.0649%,
CCN(CC)Cc1nccn1-c1ccc([N+](=O)[O-])cc1C(=O)c1ccccc1Cl,0.0354% [at 46 µM],
NC1CCC(CC2CCC(N)CC2)CC1 (centres undefined),-0.0505%,
Nc1ccc(N=Nc2ccccc2)cc1,-0.194%,
Clc1ccc(C(c2ccc(Cl)cc2)C(Cl)Cl)cc1,,inactive
Oc1cc(Cl)cc(Cl)c1,-0.0533%,
CCCCC(CC)COC(=O)c1ccccc1C(=O)OCC(CC)CCCC (centres undefined),0.101%,
CCN(CC)CCc1c[nH]c2ccccc12,-0.104% [at 95.7 µM],
c1ccc(Nc2ccc(Nc3ccccc3)cc2)cc1,0.0212%,
CN(C)C(=S)SSC(=S)N(C)C,,inactive
Oc1ccc2[nH]cc(CCCCN3CC=C(c4ccccc4)CC3)c2c1,0.0485% [at 46 µM],
CCOP(=S)(OCC)Oc1cc(C)nc(N(CC)CC)n1,-0.0291%,
COc1ccc2[nH]cc(CCN(C(C)C)C(C)C)c2c1,-0.1% [at 95.7 µM],
C=CCOC(=O)c1ccccc1N,0.0674%,
CC1(C)[C@H](/C=C2\CCSC2=O)[C@@H]1C(=O)OCc1coc(Cc2ccccc2)c1,-0.0081%,
Nc1ccccc1-c1ccccc1,-0.0245%,

# Experiment: qHTS assay to test for compound auto fluorescence at 590 nm (red) in HEK293 cell free culture (AID 720683)
# Settings: cell-free medium autofluorescence, Ex540/Em590 red; series mostly up to 91.3 µM; fluorescence, % of fluorescent control: at the top concentration
# Method in brief: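 Red-channel autofluorescence of compounds in culture medium (DMEM, 10% FBS), no cells, measured at 540/590 nm. Rose Bengal sodium is the reference fluorophore for equivalence.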
SMILES,"fluorescence, % of fluorescent control",outcome
CSC(=O)c1c(C(F)F)nc(C(F)(F)F)c(C(=O)SC)c1CC(C)C,0.457%,
CCOP(=O)(OCC)Oc1cc(C)nc(C(C)C)n1,-0.0276%,
CCOP(=O)(Sc1ccccc1)Sc1ccccc1,-0.493%,
CCC1COC(Cn2cncn2)(c2ccc(Cl)cc2Cl)O1 (centres undefined),-0.0302%,
Clc1ccc(C(Cl)(Cl)Cl)cc1Cl,-0.23%,
Nc1nc(N)nc(Cl)n1,-0.125%,
ClCBr,0.0617% [at 95.7 µM],
CC(Cc1ccc2c(c1)OCO2)NO (centres undefined),0.126% [at 95.7 µM],
C[C@H]1[C@H](c2ccc(Cl)cc2)SC(=O)N1C(=O)NC1CCCCC1,0.0432%,
CCOP(=O)(OCC)Oc1nc(Cl)c(Cl)cc1Cl,0.0716%,
C[N+]1(C)[C@@H]2CC[C@H]1CC(OC(=O)C(CO)c1ccccc1)C2 (some centres undefined),,inactive
CCOP(=S)(NC(C)C)Oc1ccccc1C(=O)OC(C)C (centres undefined),0.0251%,
O=S1(=O)OCC2C(CO1)C1(Cl)C(Cl)=C(Cl)C2(Cl)C1(Cl)Cl (centres undefined),-0.0145%,
O=C(O)CCCCCCNC1c2ccccc2CCc2ccccc21,-0.0927% [at 46 µM],
Cc1cnc2c(C(=O)O)c(Cl)ccc2c1,-0.0822%,
C#CCO,-0.352%,
CCCCCCCc1ccc(O)cc1,-0.545%,
S=C=NCCc1ccccc1,-0.121%,
CC1=C2C[C@H]3[C@@H](CC=C4C[C@@H](O)CC[C@@]43C)[C@@H]2CC[C@]12O[C@@H]1C[C@H](C)CN[C@H]1[C@H]2C,-0.104% [at 46 µM],

SMILES,"fluorescence, % of fluorescent control",outcome
FC(F)C(F)(F)OCC(Cn1cncn1)c1ccc(Cl)cc1Cl (centres undefined),0.0424%,
CCCCN(CCCC)C(=S)[S-].CCCCN(CCCC)C(=S)[S-].[Ni+2],0.037% [at 46 µM],
COC(=O)/C=C(\C)OP(=O)(OC)OC,0.218%,
CCN(CC)Cc1nccn1-c1ccc([N+](=O)[O-])cc1C(=O)c1ccccc1Cl,0.0237% [at 46 µM],
NC1CCC(CC2CCC(N)CC2)CC1 (centres undefined),-0.085%,
Nc1ccc(N=Nc2ccccc2)cc1,-0.45%,
Clc1ccc(C(c2ccc(Cl)cc2)C(Cl)Cl)cc1,,inactive
Oc1cc(Cl)cc(Cl)c1,-0.326%,
CCCCC(CC)COC(=O)c1ccccc1C(=O)OCC(CC)CCCC (centres undefined),-0.769%,
CCN(CC)CCc1c[nH]c2ccccc12,-0.723% [at 95.7 µM],
c1ccc(Nc2ccc(Nc3ccccc3)cc2)cc1,-0.0157%,
CN(C)C(=S)SSC(=S)N(C)C,,inactive
Oc1ccc2[nH]cc(CCCCN3CC=C(c4ccccc4)CC3)c2c1,0.211% [at 46 µM],
CCOP(=S)(OCC)Oc1cc(C)nc(N(CC)CC)n1,0.0188%,
COc1ccc2[nH]cc(CCN(C(C)C)C(C)C)c2c1,-0.145% [at 95.7 µM],
C=CCOC(=O)c1ccccc1N,0.0042%,
CC1(C)[C@H](/C=C2\CCSC2=O)[C@@H]1C(=O)OCc1coc(Cc2ccccc2)c1,0.11%,
Nc1ccccc1-c1ccccc1,-0.558%,
